Hits are enriched below; roughly 2.9% of the tested compounds scored in any of these assays.
EPAC2 antag: Validation qHTS for antagonist of cAMP-regulated guanine nucleotide exchange factor 4 (EPAC2) | Potency, µM (doses to about 112 µM), for the others: top-dose activity, negative = inhibition, actives largely listed as inhibitors | Rap guanine nucleotide exchange factor 4 (Homo sapiens), Q8WZA2 | EPAC2 Rap1B BODIPY-GDP exchange, fluorescence | hit rate 1.7% among 16,000;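 further: 100% = activation by cAMP agonist control; nearly all actives have a fitted effect of over 40% in size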
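Normalized against a 6.5 mM cAMP agonist control, compounds were tested on 100 nM EPAC2 exchanging Rap1B-bound BODIPY-GDP (250 nM) for 50 uM GDP. Fluorescence drop (ex 480, em 540 nm) was tracked at room temperature over 30 min at 5-min intervals.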
EPAC1 ag val: Validation qHTS for agonist of cAMP-regulated guanine nucleotide exchange factor 3 (EPAC1); Potency, µM, for inactives: max response, positive = active, most hits filed as activators; EPAC1 Rap1b BODIPY-GDP exchange, fluorescence; hit rate 1% among 16,000; Rap guanine nucleotide exchange factor 3 (Homo sapiens), O95398; further: nearly all actives have a fitted effect of over 70% in size
* = called active by the depositor; ? = inconclusive; ! = not confirmed by another sample; [ ] = dose if it differs, or a comment. The call rests on the fitted dose curve; in most records, active means well fitted curve in the direction sought with a large enough effect; inconclusive means small, poorly fitted or top-dose-only effect, or another doubt; inactive means no such curve, though single readings can be large; an effect the other way counts as inactive or inconclusive. Unless noted, on the % scale 0 is the no-effect control and ±100 the full control effect; potency means the concentration at half of the fitted maximal effect.

SMILES	EPAC2 antag	EPAC1 ag val
CC(C)c1c(C(=O)NCCN2CCOCC2)cnn1-c1nccc(-c2cccs2)n1	0%	-1%
CCCCCCCC/C=C\CCCCCCCC(=O)N[C@@H](CO)Cc1ccc(O)cc1	20µM*	-58%
O=c1c(-c2cc(F)cc(F)c2)nc2cnc(N3CCOCC3)nc2n1Cc1cccs1	-2%	-30%
CN(C)C(=O)c1ccc(-c2nc(N(C)Cc3ccco3)c3ccccc3n2)cc1	-21%	?
O=c1cnc2cnc(OCc3ccccc3)nc2n1CCc1ccccc1	22µM*	?
Cc1cc(NC(=O)Nc2ccc3c(ccn3C)c2)sn1	?	2%
CC1(C)[C@@H](OC(=O)CCC(=O)O)CC[C@]2(C)[C@H]3C(=O)C=C4[C@@H]5C[C@@](C)(C(=O)O)CC[C@]5(C)CC[C@@]4(C)[C@]3(C)CC[C@@H]12	4µM*	-7%
CS(=O)(=O)c1ccc(-c2cc(Br)sc2-c2ccc(F)cc2)cc1	40µM*	22%
Cc1[nH]cnc1C[C@H]1CCc2c(C)c3ccccc3n2C1=O	0%	-108%
c1cncc(CNc2nc(-c3ccc4c(c3)OCO4)nc3ccccc23)c1	-20%	?
COCCn1c(=O)c(-c2ccc(OC)cc2)nc2cnc(Nc3ccccc3)nc21	-18%	-19%
O=C1O[C@@H]2[C@@H](O)[C@H](O)O[C@@H]2[C@H]1O	-15%	5%
COC(=O)c1cccc(C(=O)N2CCc3c(C(=O)OC)c(OCc4ccccn4)cc(=O)n3CC2)c1	3%	-4%
Cc1ccccc1C(=O)N1CCc2c(cnc(C)c2CNC(=O)c2ccc3c(c2)OCO3)C1	12%	0%
O=C(C1CC12CCN(Cc1cccc3cccnc13)CC2)N1CCN(Cc2cccs2)CC1 (centres undefined)	-22%	6%
OCCN1CCN(CCCN2c3ccccc3Sc3ccc(C(F)(F)F)cc32)CC1	50µM*!	17%
COc1ccc2c(c1)c(CC(=O)O)c(C)n2Cc1ccc(Cl)cc1	-25%	1%
CC(=O)N1CCC2(CCCN(C(c3ccccc3)c3ccccc3)C2)CC1	32µM*	-25%
COc1cc(=O)n2c(c1C(=O)NCc1nonc1C)CCN(Cc1c[nH]c3ccccc13)CC2	7%	-8%
COc1ccc(-c2oc3ccccc3c(=O)c2O)cc1	-10%	-5%
COCCn1c(=O)c(-c2cccs2)nc2cnc(Nc3ccccc3)nc21	71%	100µM*
COc1cccc(C(=O)N(Cc2cc3ccc(C)cc3nc2N(C)C)C2CC2)c1OC	14µM*	-2%
CC(=O)N1CCN(c2ccc(OCC3CO[C@@](Cn4ccnc4)(c4ccc(Cl)cc4Cl)O3)cc2)CC1 (some centres undefined)	35µM*	?
CO/N=C(\C(=O)N[C@@H]1C(=O)N2C(C(=O)[O-])=C(C[n+]3ccc(N)n3CCO)CS[C@H]12)c1csc(N)n1	15%	1%
CN1CCN(c2ncc3nc(-c4cn(C)c5ccccc45)c(=O)n(CCC#N)c3n2)CC1	90%	112µM*
SMILES	EPAC2 antag	EPAC1 ag val
COc1ccc(/C=C/C(=O)c2ccc(O)cc2O)cc1	-18%	17%
O=C(c1cnsn1)N1CCOc2ccc(C(O)C(c3ccccc3)c3ccccc3)cc2C1 (centres undefined)	-11%	1%
COc1ccc(CNC(=O)C[C@H]2C(=O)N(Cc3ccc(OC)cc3)C[C@@H]2Cc2ccccc2)cc1	?	2%
CC(=O)c1ccc(F)c(-c2cc(C)cc3c2OC(CNC(=O)c2cnc4ccccn4c2=O)C3)c1 (centres undefined)	?	11%
CCCCC[C@H]1CN(Cc2ccccc2)C(=O)[C@@H]1CC(=O)NCc1ccc(OC)cc1	22µM*	-82%
Cc1noc(C)c1CC(=O)NCC1Cc2cc(-c3cccc(OC(F)(F)F)c3)ccc2O1 (centres undefined)	?	-13%
Cc1cc(C)c2c(C)ccnc2c1	-4%	26%
C=C1CC[C@H](O)CC1=C/C=C1\CCC[C@]2(C)[C@@H]([C@H](C)CCCC(C)(C)O)CC[C@@H]12	2%	-21%
COc1cccc(-c2nc3cc4c(cc3cc2CN(C(=O)c2cccs2)C2CC2)CCC4)c1OC	?	-4%
Cc1nc2sccn2c1CN1Cc2ccccc2OC(c2ccccc2F)C1 (centres undefined)	?	1%
Nc1c2ccccc2nc2ccccc12 (tested in a mixture with another compound)	79µM*	1%
CCCCCCCCCCCCCCCC(=O)O[C@@H]1CC(C)=C(/C=C/C(C)=C/C=C/C(C)=C/C=C/C=C(C)/C=C/C=C(C)/C=C/C2=C(C)C[C@@H](OC(=O)CCCCCCCCCCCCCCC)CC2(C)C)C(C)(C)C1	-16%	-55%
CC1(C)S[C@@H]2[C@H](NC(=O)[C@H](N)c3ccccc3)C(=O)N2[C@H]1C(=O)OCOC(=O)[C@@H]1N2C(=O)C[C@H]2S(=O)(=O)C1(C)C	1%	6%
COc1cc2c(cc1O)CCN[C@]21CS[C@@H]2c3c(OC(C)=O)c(C)c4c(c3[C@H](COC1=O)N1[C@@H]2[C@H]2c3c(cc(C)c(OC)c3O)C[C@@H]([C@@H]1O)N2C)OCO4	16%[239 µM]	-45%
C=CCCCCCCCCCCCC(O)CC(O)CO (centres undefined) (tested in a mixture with another compound)	40µM*	-143%
COc1cccc(-c2cncnc2NCc2ccc(OC)cc2OC)c1	45µM*	8%
CC(C)(C)NCC(O)CSc1nc(-c2ccc(C(N)=O)s2)cs1 (centres undefined)	3%	-2%
COc1cccc(C2(CC(=O)N3CCN(c4ccccc4O)CC3)CC(=O)N(C3CCCC3)C2=O)c1 (centres undefined)	?	7%
CO[C@H]1C=CO[C@@]2(C)Oc3c(C)c(O)c4c(O)c(c5c(c4c3C2=O)=NC2(CCN(CC(C)C)CC2)N=5)NC(=O)/C(C)=C\C=C/[C@H](C)[C@H](O)[C@@H](C)[C@@H](O)[C@@H](C)[C@H](OC(C)=O)[C@@H]1C	?	-31%
O=c1c(O)c(-c2ccccc2)oc2ccc3occc3c12	7.1µM*	?
COc1ccc(-c2nc3cc(C)ccc3cc2CN(C(=O)c2cccs2)C2CC2)cc1OC	?	24%
N#CCCn1c(=O)c(-c2ccc(Cl)cc2)nc2cnc(Nc3ccccc3)nc21	-3%	112µM*
CCC(=O)OCC(=O)[C@@]1(OC(=O)CC)[C@H](C)C[C@H]2[C@@H]3CCC4=CC(=O)C=C[C@]4(C)[C@@]3(F)[C@@H](O)C[C@@]21C	?	25%
O=C(CN1Cc2ccccc2OC(c2ccsc2)C1)N1CCN(Cc2ccc3c(c2)OCO3)CC1 (centres undefined)	56µM*	8%
COc1cc(C=C2CCC/C(=C\c3ccc(O)c(OC)c3)C2=O)ccc1O	-2%	?
C[C@@H]1CCN(C(=O)[C@H](CCCN=C(N)N)NS(=O)(=O)c2cccc3c2NC[C@H](C)C3)[C@@H](C(=O)O)C1	-20%	-11%
NCCC[C@H](N)CC(=O)N[C@H]1CNC(=O)[C@H]([C@H]2C[C@H](O)N=C(N)N2)NC(=O)C(=CNC(N)=O)NC(=O)[C@H](CO)NC(=O)[C@H](CO)NC1=O	-3%[29.6 µM]	3%
CNc1nc(-c2ccc3c(c2)OCO3)nc2ccccc12	-29%	-21%

Source: PubChem
